Values joined by “and” are separate entries in the source; they are usually repeats but may differ in a detail not shown here. Equal entries are not always repeated. For some assays here: Measured potencies and affinities stand elsewhere. Active and inactive are the calls of the source.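 The calls were made as follows, unless noted: active = thallium flux through the channel raised or lowered by more than 3 SD from vehicle-only wells, actives on both sides; inactive = the rest.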

Test [1] is described as follows: blockers of polyQ-driven CASP3 activation – cell-based (AID 1583). Conditions: polyglutamine-induced caspase-3 activation, cell assay; stronger effect = higher value;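 tested at 10 µM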.
Test [2] in a line: yeast 75Q aggregation reduction – 75Q-TubU reporter (AID 1593). Conditions: Yeast 75Q polyglutamine aggregation reporter.
A short description of test [3]: restoration of touch response, mutant HTT neurons – whole organism, C. elegans mechanosensory neurons, N-terminal huntingtin (AID 1599). Conditions: C. elegans polyQ-huntingtin mechanosensory neurons, stronger effect = higher value.
Test [4] is described as follows: blockers of cytochrome c efflux from mitochondria – biochemical, purified mitochondria (AID 1603).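 Also: mouse liver mitochondria challenged with calcium chloride; signal normalized to the plate average as 100%.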 Conditions: stronger effect = lower value.
The nature of test [5]: polyglutamine aggregate formation blockers (AID 1604). Conditions: polyglutamine-induced protein aggregation inhibition assay; stronger effect = higher value; tested at 2.5 µM.
Test [6] is described as follows: glutamate transport activators, MN-1 cells, MN-1 cell line (AID 1612).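 Also: tested at 1 µM final; 0% = mean of DMSO vehicle wells on each plate; positive means more glutamate uptake than control and negative means less.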 The following applies: MN-1 motor neuron cells, stronger effect = higher value.
Test [7] is described as follows: 75Q-TubH aggregate inhibition, S. cerevisiae, yeast (AID 1616). Conditions: S. cerevisiae 75Q-TubH polyglutamine aggregation suppression; stronger effect = higher value.
Test [8] is described as follows: compounds altering viability of human ES cells (AID 493140; call rule not given here;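 also: cells exposed to compounds for four days before counting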). Conditions: human embryonic stem cell survival screen; stronger effect = higher value.
Test [9] is described as follows: signal quenchers or enhancers, Cy5 substrate/SSB – biochemical, NIH Clinical Collection, E. coli SSB, artefact control for HCV NS3 helicase inhibitor project (AID 743268; call rule not given here). The following applies: Cy5-oligo bound E. coli SSB, fluorescence interference.
The test system of test [10] is Hepatitis C virus NS3 helicase. The experiment in a line: blockers of NS3h binding to DNA – biochemical, fluorescence polarization, NIH Clinical Collection, primary screen (AID 743270; call rule not given here). Conditions: NS3 helicase binding to Cy5-dT15 DNA, stronger effect = higher value, concentration not given here. Background: Fluorescence polarisation rises when a labelled molecule tumbles more slowly, as on binding a larger partner.

Test [11] concerns the target Single-stranded DNA-binding protein (Escherichia coli (strain K12)) (UniProt P0AGE0). The experiment in a line: SSB-ssDNA binding inhibitors – biochemical, fluorescence polarization, NIH Clinical Collection, counter-screen for HCV NS3 helicase inhibitor project (AID 743271; in the data active = inhibition above about 28%). The following applies: E. coli SSB-DNA binding, stronger effect = higher value, concentration not given here.

Test [12] in a line: compounds distorting NS3 helicase fluorescence signal – biochemical, NIH Clinical Collection, artefact control for HCV NS3 helicase inhibitor project (AID 743272; call rule not given here;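 also: HCV NS3 helicase with a Cy5 labelled single stranded DNA probe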). The following applies: fluorescence interference counterscreen, HCV NS3 helicase assay; stronger effect = lower value. (The purpose of a counterscreen is to sort out artefacts and off-target activity.)
Test [13] can be described thus: galactose survival enhancers in mitochondrial complex I cybrids – cell-based, galactose medium, ATP luminescence, primary screen (AID 1645843;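 active = z-score of at least 1.8 in each of two replicates, scored against plate mean and spread of sample wells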;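 also: positive z means more ATP and so rescue of galactose-driven cybrid death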). The following applies: complex I mutant cybrid cells, 72 h, stronger effect = higher value.
A further test deals with R275C. The experiment in a line: BK channel mutant inhibitors and activators – cell-based, U2OS BacMam, thallium flux, beta subunits, selectivity assay, profiling panel (AID 1259406).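 Also: initial slope of Thallos dye fluorescence rise after thallium is added; log ratio against the mean of 0.3% DMSO vehicle wells on the same plate.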 The following applies: U2OS BacMam BK variants, at 30 µM.
The next test deals with R275C/beta1. The test is described as above. Conditions: U2OS BacMam BK variants, at 30 µM.
The subject of another test is R275C/beta2Delta. The test is described as above. The following applies: U2OS BacMam BK variants, at 30 µM.
The test system of a further test is R275C/beta4. Described as above. Conditions: U2OS BacMam BK variants, at 30 µM.
Another test deals with R275C/Slo1WT/beta2. Described as above. Conditions: U2OS BacMam BK variants, at 30 µM.
The nature of test [14]: viability loss with induced miR-34 in A549 – imaging, A549 dox-inducible miR-34, nuclei and caspase counts, primary screen (AID 1347080;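 active = compounds whose cell count with miR-34 switched on is under 0.7 times the count with it off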). The following applies: A549 miR-34 inducible, Hoechst nuclei count, 48 h.

As to `OC(CCN1CCCCC1)(c1ccccc1)C1CCCCC1` (configuration not stated), the inhibition (in general, the drop in the measured response relative to a control, in per cent) is -21% in test [1], -5.91% (inactive) in test [10] and -2.76% (inactive) in [11]. The compound further displayed a score in test [2] of 1.21. This compound also had a rescue above control in test [3] of 1.37. In test [4], the cytochrome c release ratio worked out at 1.32. This compound also came in with an inhibition of aggregation in test [5] of 88.9%. For the same compound, the glutamate uptake change in test [6] was -20.9%. Moreover, the aggregation suppression score in [7] is 1.42. Also, the survival in test [8] is 3.42 (inactive). The fluorescence ratio was 0.99 (inactive) in test [9] and 0.95 (inactive) in [12]. The z-score in test [13] was -0.545 (inactive) and -0.525 (inactive). Also, the log fold change Tl+ flux with R275C was -0.119 (active); in the test on R275C/beta1, 0.105 (inactive); with R275C/beta2Delta it was -0.0882 (inactive); with R275C/beta4, 0.0638 (inactive); in the test with R275C/Slo1WT/beta2 it was 0.0146 (inactive).
On to `CC(=O)CCCCn1c(=O)c2c(ncn2C)n(C)c1=O`, for which the inhibition was 49.3% in [1], -5.15% (inactive) in [10] and -2.41% (inactive) in [11]. The score in test [2] stood at 1.37. The rescue above control in [3] is -11.6. The cytochrome c release ratio in test [4] turned out to be 0.83. Besides, the inhibition of aggregation in test [5] came out at 60.9%. In addition, in test [6], the glutamate uptake change was -0.27%. The compound further returned an aggregation suppression score in [7] of 1.44. In addition, the survival in test [8] is 14.1 (inactive). Moreover, the results for the fluorescence ratio in test [9] and in test [12] were 1.01 (inactive) and 1 (inactive), respectively. Moreover, the z-score in test [13] is 0.465 (inactive) and 0.86 (inactive) and 0.55 (inactive). Further, the log fold change Tl+ flux in the test on R275C was -0.0458 (inactive); with R275C/beta1, -0.0218 (inactive); in the test on R275C/beta2Delta it was 0.00216 (inactive); in the test with R275C/beta4, -0.0339 (inactive); in the test with R275C/Slo1WT/beta2 it was -0.000483 (inactive).
`Nc1ccc(S(=O)(=O)c2ccc(N)cc2)cc1`: the inhibition is 2.36% in test [1], -3.18% (inactive) in [10] and 0.29% (inactive) in test [11]. Besides, in test [2], the score amounted to 0.97. This compound came in with a rescue above control in test [3] of 9.67. In addition, the cytochrome c release ratio in test [4] was determined as 0.87. The inhibition of aggregation in test [5] stood at 66.2%. For the same compound, the glutamate uptake change in test [6] was -16.9%. Moreover, the aggregation suppression score in test [7] was determined as 1.25. Further, the survival in test [8] was 11.6 (inactive). The values for the fluorescence ratio in test [9] and in test [12] were 0.97 (inactive) and 0.95 (inactive), respectively. In addition, the fold change in test [14] (stronger effect = lower value, cell number ratio, induced over uninduced) was 0.912 (inactive) and 0.897 (inactive) and 0.875 (inactive); in [14] (measured here: relative caspase fold change +Dox/-Dox), 2.46 and 1.04 and 1.7. The cell count in test [14] (measured here: total cells with miR-34 induction, stronger effect = lower value) was 9830 and 8600 and 10200; in [14] (measured here: total cells without miR-34 induction) it was 10800 and 9580 and 11700. The z-score in [13] is -0.16 (inactive). For the same compound, the log fold change Tl+ flux with R275C is -0.00888 (inactive); in the test on R275C/beta1 it was -0.0191 (inactive); with R275C/beta2Delta, 0.0154 (inactive); with R275C/beta4, -0.0181 (inactive); in the test with R275C/Slo1WT/beta2, -0.0232 (inactive).
In the case of `CN(C)CCC=C1c2ccccc2CCc2ccccc21`, the results for the inhibition in test [1], in test [10] and in test [11] were 5.08%, -7.73% (inactive) and -2% (inactive), respectively. The score in test [2] is 0.94. The rescue above control in test [3] came out at 17.6. The cytochrome c release ratio in test [4] stood at 1.57. This compound also registered an inhibition of aggregation in test [5] of 70.5%. Besides, the glutamate uptake change in [6] is -1.53%. In test [7], this compound returned an aggregation suppression score of 0.931. Further, the survival in test [8] is 7.08 (inactive). In addition, the fluorescence ratio in test [9] is 0.94 (inactive); in test [12] it was 0.92 (inactive). Also, the z-score in [13] was -0.73 (inactive) and -1.31 (inactive). Besides, the log fold change Tl+ flux was 0.07 (inactive) in the test on R275C; 0.106 (inactive) in the test on R275C/beta1; 0.128 (active) with R275C/beta2Delta; 0.135 (active) with R275C/beta4; 0.00351 (inactive) in the test with R275C/Slo1WT/beta2.
On to `CC(N=C(NC#N)Nc1ccncc1)C(C)(C)C` (configuration not stated), for which the survival in test [8] was 59.8 (inactive). Further, the fluorescence ratio is 0.97 (inactive) in test [9] and 0.95 (inactive) in test [12]. Also, the results for the inhibition in [10] and in [11] were -0.22% (inactive) and 1.97% (inactive), respectively. Moreover, in test [13], the z-score was 0.04 (inactive) and -0.155 (inactive) and 0.65 (inactive). The log fold change Tl+ flux with R275C was 0.000868 (inactive); in the test with R275C/beta1, 0.00651 (inactive); in the test on R275C/beta2Delta, -0.00406 (inactive); with R275C/beta4, -0.0193 (inactive); in the test with R275C/Slo1WT/beta2, -0.0219 (inactive).
With `Cc1ccc(S(=O)(=O)NC(=O)NN2CCCCCC2)cc1`, the figures for the inhibition in test [1], in [10] and in [11] were -0.98%, -2.27% (inactive) and -2.76% (inactive), respectively. The compound further registered a score in [2] of 1.2. In [3], this compound yielded a rescue above control of 1.05. Moreover, the cytochrome c release ratio in test [4] amounted to 1.07. Further, the inhibition of aggregation in [5] was 69.7%. Moreover, the glutamate uptake change in test [6] stood at 14.9%. The same compound came in with an aggregation suppression score in test [7] of 0.918. Besides, in test [8], the survival is 3.17 (inactive). Moreover, the fluorescence ratio was 1.04 (inactive) in test [9] and 1 (inactive) in test [12]. Also, in test [13], the z-score is 0.415 (inactive) and 0.635 (inactive) and 0.49 (inactive). Further, the log fold change Tl+ flux is -0.0622 (inactive) with R275C; -0.00502 (inactive) with R275C/beta1; -0.0116 (inactive) in the test on R275C/beta2Delta; 0.0645 (inactive) in the test on R275C/beta4; -0.0145 (inactive) with R275C/Slo1WT/beta2.
As to `CCCCNC(=O)NS(=O)(=O)c1ccc(C)cc1`, the inhibition was -1.59% in test [1], -5.91% (inactive) in test [10] and 1.05% (inactive) in [11]. In test [2], this compound came in with a score of 1.02. The compound further registered a rescue above control in [3] of -3.14. The cytochrome c release ratio in test [4] is 0.7. In [5], the inhibition of aggregation worked out at 52.6%. Also, the glutamate uptake change in test [6] is -18.9%. In [7], this compound displayed an aggregation suppression score of 0.871. Also, in test [8], the survival was 25.3 (inactive). Further, in [12], the fluorescence ratio is 0.91 (inactive). Also, the z-score in test [13] was 0.82 (inactive) and -0.58 (inactive) and 0.93 (inactive). For the same compound, the log fold change Tl+ flux was -0.0266 (inactive) in the test on R275C; -0.0147 (inactive) in the test on R275C/beta1; 0.0266 (inactive) with R275C/beta2Delta; -0.00534 (inactive) in the test on R275C/beta4; -0.00827 (inactive) in the test on R275C/Slo1WT/beta2.

The values are drawn from PubChem BioAssay.
